For eight molecules, growth inhibition results are on record in PubChem BioAssay (NCI).

Where “and” joins values, the source holds several entries; their conditions need not be identical. Equal entries are not always repeated. The panel holds about 79,000 compounds, 15% with a hit somewhere; the sample as a whole holds those more often. Some structures have more than one record in an assay (separate samples or runs), and their calls can disagree. Calls of active or inactive are those of the source. Cut-off read from the data, not from the text of the source: active = growth inhibition above about 70%; inactive = the rest.

Assay [1] is described as follows: NCI Yeast Anticancer Drug Screen. Data for the rad50 strain (AID 155).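 Note: 0% = growth of vehicle-only cultures of the same strain.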 Conditions: S. cerevisiae rad50 strain growth inhibition, stronger effect = higher value. The method in brief: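 DNA repair mutant yeast, compound exposure, growth read-out; inhibition is taken relative to vehicle.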
Assay [2] in a line: NCI Yeast Anticancer Drug Screen. Data for the mec2-1 strain (AID 157). The conditions noted are these: S. cerevisiae mec2-1 strain, stronger effect = higher value. In a few lines:
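Strain: mec2-1 (DNA repair/cell cycle alteration). Compound exposure, then growth measured; inhibition expressed relative to vehicle.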

A short description of assay [3]: NCI Yeast Anticancer Drug Screen. Data for the sgs1 mgt1 strain (AID 161).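 Note: 0% = growth of cultures given vehicle only.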 The conditions noted are these: S. cerevisiae sgs1 mgt1 strain, stronger effect = higher value. In a few lines:
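Read-out: growth inhibition vs vehicle controls. Cells: mutant yeast strain deficient in DNA damage repair.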

Assay [4] can be described thus: NCI Yeast Anticancer Drug Screen. Data for the cln2 rad14 strain (AID 165).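 Note: 0% = growth equal to vehicle treated cultures.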 Conditions: S. cerevisiae cln2 rad14 strain, stronger effect = higher value. In a few lines: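 Compounds are applied to the cln2 rad14 yeast strain, and growth is then compared with that of vehicle-treated cultures to give inhibition.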
Assay [5] in a line: NCI Yeast Anticancer Drug Screen. Data for the bub3 strain (AID 167). The conditions noted are these: S. cerevisiae bub3 mutant strain, stronger effect = higher value. In a few lines: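 In this screen, a yeast mutant lacking normal mitotic checkpoint function is challenged with compound. Relative growth versus vehicle gives the inhibition value.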
The nature of assay [6]: NCI Yeast Anticancer Drug Screen. Data for the wt2 strain (AID 169).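 Note: 0% = growth of vehicle-treated yeast cultures.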 The conditions noted are these: S. cerevisiae wt2 strain growth inhibition, stronger effect = higher value. In a few lines: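 This strain belongs to a panel of yeast strains with defined genetic alterations in DNA damage repair or cell cycle control. Compounds are applied, and growth inhibition is measured against vehicle-treated cultures.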

Assay [7] can be described thus: NCI Yeast Anticancer Drug Screen. Data for the mlh1 rad18 strain (AID 175). Conditions: S. cerevisiae mlh1 rad18 strain growth inhibition, stronger effect = higher value. The method in brief:
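Read-out is yeast growth inhibition, calculated against vehicle-only controls. The compound was applied to a strain engineered with DNA damage repair alterations.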

Where [8] appears, read: at 5.0 µM (retest, dose inferred, filed as 0.5).
[9] abbreviates: at 50.0 µM (retest, dose inferred, filed as 5.0).

`COc1cc(OC)c(OC)cc1/C=C\c1ccnc2ccccc12`: the growth inhibition in assay [1] (setting [8]) was 19% (inactive); in assay [1] (setting [9]), 73% (active); in assay [1] (at 50.0 µM) it was 33.8% (inactive); in assay [2] (setting [8]), 13% (inactive); in assay [2] (setting [9]) it was 65% (inactive); in assay [2] (at 50.0 µM) it was 37% (inactive). For the same molecule, the growth inhibition in assay [3] (setting [8]) is 10% (inactive); in assay [3] (setting [9]), 88% (active); in assay [3] (at 50.0 µM), 88.4% (active); in assay [4] (setting [8]), 18% (inactive); in assay [4] (setting [9]), 57% (inactive); in assay [4] (at 50.0 µM), 41.5% (inactive). The growth inhibition was 6% (inactive) in assay [5] (setting [8]), 79% (active) in assay [5] (setting [9]) and 62.8% (inactive) in assay [5] (at 50.0 µM).

For `COc1cccc2c1C(=O)c1c(O)c3c(c(O)c1C2=O)C[C@@](O)(C(=O)CO)C[C@@H]3OC1CC(N)C(O)C(C)O1` (some centres not stated), the growth inhibition in assay [1] (setting [8]) was 91% (active) and 50% (inactive) and -5% (inactive); in assay [1] (setting [9]) it was 99% (active) and 94% (active) and 0% (inactive); in assay [1] (at 50.0 µM) it was 92.2% (active) and 94.8% (active) and 20.2% (inactive); in assay [2] (setting [8]) it was 41% (inactive) and 20% (inactive) and -6% (inactive); in assay [2] (setting [9]), 99% (active) and 82% (active) and -16% (inactive); in assay [2] (at 50.0 µM), 93.7% (active) and 52.2% (inactive) and -26% (inactive). Moreover, the growth inhibition is 53% (inactive) and 15% (inactive) and 4% (inactive) in assay [3] (setting [8]); 99% (active) and 88% (active) and -2% (inactive) in assay [3] (setting [9]); 94.6% (active) and 88% (active) and 5% (inactive) in assay [3] (at 50.0 µM); 25% (inactive) and 5% (inactive) and -23% (inactive) in assay [4] (setting [8]); 98% (active) and 49% (inactive) and 1% (inactive) in assay [4] (setting [9]); 90.5% (active) and 11.1% (inactive) and 91.5% (active) in assay [4] (at 50.0 µM). Moreover, the growth inhibition in assay [5] (setting [8]) is 57% (inactive) and 2% (inactive) and 22% (inactive); in assay [5] (setting [9]) it was 98% (active) and 72% (active) and 17% (inactive); in assay [5] (at 50.0 µM) it was 93.7% (active) and 88.8% (active) and -40.1% (inactive).

For `Cc1c(C)c(CCl)c(C)c(C)c1CCl`, the growth inhibition in assay [1] (setting [8]) was 53% (inactive); in assay [1] (setting [9]), 95% (active); in assay [1] (at 50.0 µM) it was 87.7% (active); in assay [2] (setting [8]), 71% (active); in assay [2] (setting [9]) it was 96% (active); in assay [2] (at 50.0 µM), 86% (active). In addition, the growth inhibition in assay [3] (setting [8]) is 1% (inactive); in assay [3] (setting [9]) it was 43% (inactive); in assay [3] (at 50.0 µM), 75.2% (active); in assay [4] (setting [8]), 34% (inactive); in assay [4] (setting [9]), 84% (active); in assay [4] (at 50.0 µM) it was 72.5% (active). Moreover, the growth inhibition is 14% (inactive) in assay [5] (setting [8]); 39% (inactive) in assay [5] (setting [9]); 61.5% (inactive) in assay [5] (at 50.0 µM); 0% (inactive) in assay [6] (at 1.2 µM); 25% (inactive) in assay [6] (at 3.7 µM); 71% (active) in assay [6] (at 11.0 µM). The growth inhibition in assay [6] (at 33.0 µM) is 82% (active); in assay [6] (at 100.0 µM), 83% (active); in assay [7] (setting [8]), 66% (inactive); in assay [7] (setting [9]), 95% (active); in assay [7] (at 50.0 µM), 82% (active).

Turning to `CCC1CCCC(=O)C1` (configuration not stated), the growth inhibition was 2% (inactive) in assay [1] (setting [8]); 2% (inactive) in assay [1] (setting [9]); 89.2% (active) in assay [1] (at 50.0 µM); -1% (inactive) in assay [2] (setting [8]); -5% (inactive) in assay [2] (setting [9]); 53.6% (inactive) in assay [2] (at 50.0 µM). For the same molecule, the growth inhibition is 0% (inactive) in assay [3] (setting [8]); -1% (inactive) in assay [3] (setting [9]); 14.1% (inactive) in assay [3] (at 50.0 µM); 3% (inactive) in assay [4] (setting [8]); 1% (inactive) in assay [4] (setting [9]); 36.2% (inactive) in assay [4] (at 50.0 µM). Further, the results for the growth inhibition in assay [5] (setting [8]), in assay [5] (setting [9]) and in assay [5] (at 50.0 µM) were 2% (inactive), 2% (inactive) and 99.4% (active), respectively.

With `CCC(C)c1ccc(O)c(C(C)CC)c1` (configuration not stated), the growth inhibition was 40% (inactive) in assay [1] (setting [8]); 98% (active) in assay [1] (setting [9]); 58.9% (inactive) in assay [1] (at 50.0 µM); 57% (inactive) in assay [2] (setting [8]); 98% (active) in assay [2] (setting [9]); 30.3% (inactive) in assay [2] (at 50.0 µM). For the same molecule, the growth inhibition in assay [3] (setting [8]) was -26% (inactive); in assay [3] (setting [9]) it was 72% (active); in assay [3] (at 50.0 µM), 45.8% (inactive); in assay [4] (setting [8]) it was 15% (inactive); in assay [4] (setting [9]) it was 60% (inactive); in assay [4] (at 50.0 µM), 27.8% (inactive). Further, the growth inhibition in assay [5] (setting [8]) was 38% (inactive); in assay [5] (setting [9]) it was 63% (inactive); in assay [5] (at 50.0 µM), 68.7% (inactive); in assay [6] (at 1.2 µM) it was -3% (inactive); in assay [6] (at 3.7 µM), -13% (inactive); in assay [6] (at 11.0 µM), -11% (inactive). In addition, the growth inhibition was -1% (inactive) in assay [6] (at 33.0 µM); 98% (active) in assay [6] (at 100.0 µM); 44% (inactive) in assay [7] (setting [8]); 99% (active) in assay [7] (setting [9]); 58.9% (inactive) in assay [7] (at 50.0 µM).

Regarding `CCCCCCCCCCCCN`, the growth inhibition in assay [1] (setting [8]) was 71% (active); in assay [1] (setting [9]), 99% (active); in assay [1] (at 50.0 µM) it was 77.5% (active); in assay [2] (setting [8]), 65% (inactive); in assay [2] (setting [9]), 99% (active); in assay [2] (at 50.0 µM) it was 45% (inactive). For the same molecule, the growth inhibition is -4% (inactive) in assay [3] (setting [8]); 98% (active) in assay [3] (setting [9]); 81.8% (active) in assay [3] (at 50.0 µM); 73% (active) in assay [4] (setting [8]); 100% (active) in assay [4] (setting [9]); 26.6% (inactive) in assay [4] (at 50.0 µM). Moreover, the growth inhibition is 56% (inactive) in assay [5] (setting [8]); 98% (active) in assay [5] (setting [9]); 79.7% (active) in assay [5] (at 50.0 µM); -14% (inactive) in assay [6] (at 1.2 µM); -21% (inactive) in assay [6] (at 3.7 µM); -9% (inactive) in assay [6] (at 11.0 µM). The growth inhibition was -5% (inactive) in assay [6] (at 33.0 µM); 97% (active) in assay [6] (at 100.0 µM); 70% (active) in assay [7] (setting [8]); 100% (active) in assay [7] (setting [9]); 72.2% (active) in assay [7] (at 50.0 µM).

`O=Cc1cc([N+](=O)[O-])ccc1O.[Eu]`: the growth inhibition in assay [1] (setting [8]) is 28% (inactive); in assay [1] (setting [9]), 51% (inactive); in assay [1] (at 50.0 µM) it was 81.3% (active); in assay [2] (setting [8]), 46% (inactive); in assay [2] (setting [9]), 69% (inactive); in assay [2] (at 50.0 µM), 86.1% (active). Further, the growth inhibition in assay [3] (setting [8]) is -4% (inactive); in assay [3] (setting [9]), 95% (active); in assay [3] (at 50.0 µM), 91.2% (active); in assay [4] (setting [8]), 18% (inactive); in assay [4] (setting [9]) it was 97% (active); in assay [4] (at 50.0 µM), 83.2% (active). Besides, the growth inhibition in assay [5] (setting [8]) is 49% (inactive); in assay [5] (setting [9]), 96% (active); in assay [5] (at 50.0 µM) it was 85.8% (active); in assay [6] (at 1.2 µM) it was 6% (inactive); in assay [6] (at 3.7 µM), 7% (inactive); in assay [6] (at 11.0 µM), 20% (inactive). The growth inhibition in assay [6] (at 33.0 µM) is 36% (inactive); in assay [6] (at 100.0 µM), 98% (active); in assay [7] (setting [8]) it was 29% (inactive); in assay [7] (setting [9]), 64% (inactive); in assay [7] (at 50.0 µM), 86.2% (active).

`CCOc1ccc(N/N=C(\CCC(=O)O)C(=O)O)cc1`: the growth inhibition was -6% (inactive) in assay [1] (setting [8]); 92% (active) in assay [1] (setting [9]); 96% (active) in assay [1] (at 50.0 µM); -9% (inactive) in assay [2] (setting [8]); 77% (active) in assay [2] (setting [9]); 81% (active) in assay [2] (at 50.0 µM). The growth inhibition in assay [3] (setting [8]) is -3% (inactive); in assay [3] (setting [9]), 84% (active); in assay [3] (at 50.0 µM), 50.2% (inactive); in assay [4] (setting [8]), -64% (inactive); in assay [4] (setting [9]), 94% (active); in assay [4] (at 50.0 µM), 94.1% (active). The growth inhibition is -15% (inactive) in assay [5] (setting [8]), -45% (inactive) in assay [5] (setting [9]) and 86.7% (active) in assay [5] (at 50.0 µM).
